HepG2 tox: qHTS for Inhibitors of TGF-b: Cytotox Counterscreen; HepG2 CAGA-GFP viability, ATP luminescence, 18 h; Potency, µM (top dose mostly 46.1 µM), for the others: at the top dose activity change, negative = cytotoxicity, usual class: cytotoxic; 410,000 tested, 0.76% active; also: potency is read from the fitted curve at half-maximal effect
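HepG2 CAGA-GFP cells (1000/well, DMEM with 1% FBS) received compound, then TGF-beta at 500 pg/mL final, and were incubated 18 hours at 37 degrees C. Viability was read by CellTiter-Glo luminescence. Media-only wells were set as complete cell-killing and DMSO as no toxicity.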
uPA surface inh: qHTS for Inhibitors of Cell Surface uPA Generation; cell surface uPA generation assay, qHTS; Potency, µM (doses to about 38.3 µM), for inactives: top-dose activity change, negative = inhibition, usual class: inhibitors; 330,000 tested, 0.31% active; active = well fitted inhibition curve with a large enough effect; inconclusive = small, poorly fitted or top-dose-only effect; inactive = no such curve, though single readings can be large or run the other way; tested in mouse RAW 264.7 cells; also: potency is read from the fitted curve at half-maximal effect; % is scaled to controls: 0 for no effect and ±100 for the full control effect; nearly all actives have a fitted effect of over 55% in size
Giardia killer: Small Molecules that selectively kill Giardia lamblia: qHTS | 340,000 tested, 0.15% active | Giardia lamblia trophozoite viability | AID 540267, 2011 | activity change, % at 7.66 µM, hits read low; in the data active = activity change below about -80%; inconclusive = between about -30% and that limit;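 also: parasites exposed to compound for two days anaerobically before the ATP read; % is scaled to controls: 0 for no effect and ±100 for the full control effect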
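ATP-content bioluminescence gauges trophozoite survival. Cells (100/well) receive compound and incubate anaerobically for 48 hrs at 37 deg C; detection reagent follows for 15-30 min at room temperature.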
TGFb SMAD3 inh: qHTS for Inhibitors of TGF-b; Potency, µM (highest dose often 46.1 µM), inactives show at the top dose activity, negative = inhibition, actives largely listed as inhibitors; 410,000 tested, 1.2% active; HepG2 CAGA-GFP TGF-b/SMAD3 reporter, GFP fluorescence, 18 h; TGF-beta stimulated, 500 pg/mL final; AID 588855, 2011; also: potency is read from the fitted curve at half-maximal effect; % is scaled to controls: 0 for no effect and ±100 for the full control effect; nearly all actives have a fitted effect of over 65% in size
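HEPG2 CAGA-GFP, 1000 cells/well; 2 h settle, 37 C; cpd via pin tool; TGF-b 500 pg/mL final; 18 h, 37 C; GFP imaging ex488/em500-530; %Activity normalised to -TGF-b and +DMSO controls; CRC fit, curve class.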
ATXN2 expr inh: Primary qHTS for Inhibitors of ATXN expression; Potency, µM (series often up to 57 µM), without a hit: at the highest dose activity change, negative = inhibition, hits mostly inhibitors; 360,000 tested, 0.72% active; HEK-293 ATXN2-luciferase reporter, luminescence, 24 h; also: potency is read from the fitted curve at half-maximal effect; % is scaled to controls: 0 for no effect and ±100 for the full control effect; nearly all actives have a fitted effect of over 55% in size
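ATXN2-luciferase reporter cells (luciferase flanked by upstream and downstream ATXN2 gene portions) were treated 24 h at 37 °C with compounds at up to 57 uM. SteadyGlo luminescence gave expression; GF-AFC fluorescence gave viability.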
ATXN viability: Viability Counterscreen for Primary qHTS for Inhibitors of ATXN expression | Potency, µM (highest dose often 56.7 µM), usual class: cytotoxic | S2 cells (HEK-293 line with an ATXN2-luciferase reporter) viability, CellTiter-Fluor protease fluorescence, 24 h | 400,000 tested, 0.49% active; also: potency is read from the fitted curve at half-maximal effect; nearly all actives have a fitted effect of over 40% in size
An asterisk follows results filed as active. Only some compounds are listed: those with a hit (about 2.6% of all), similar ones and a draw of the others. Unless noted, calls follow the shape of the dose curve; as a rule, active = well fitted curve in the direction sought with a large enough effect; inconclusive = small, poorly fitted or top-dose-only effect, or another doubt; inactive = no such curve, though single readings can be large; an effect the other way counts as inactive or inconclusive.

What do the screens show for `Cc1ncc([N+](=O)[O-])n1CCOC(=O)Nc1ccc(Cl)c(Cl)c1`?
HepG2 tox: -2%; uPA surface inh: -3%; Giardia killer: -90*; TGFb SMAD3 inh: 16%; ATXN2 expr inh: -16%; ATXN viability: inactive

What do the screens show for `C/C(=C\c1ccc(N)cc1)c1nc2ccccc2[nH]1`?
HepG2 tox: -5%; uPA surface inh: inconclusive; Giardia killer: 5; TGFb SMAD3 inh: -1%; ATXN2 expr inh: 48%; ATXN viability: inactive

What do the screens show for `Fc1ccccc1Nc1nc2ccccc2o1`?
HepG2 tox: 7.1µM*; uPA surface inh: -5%; Giardia killer: -9; TGFb SMAD3 inh: -5%; ATXN2 expr inh: 17%; ATXN viability: inactive

How did COc1ccc(OC)c(C2=Nn3c(nnc3-c3cc(C)[nH]n3)SC2)c1 do in these assays?
HepG2 tox: -15%; uPA surface inh: -11%; Giardia killer: -1; TGFb SMAD3 inh: 8%; ATXN2 expr inh: 2%; ATXN viability: inconclusive

How did O=C1c2ccccc2C(=O)N1CC1CCCO1 (stereo not drawn) do in these assays?
HepG2 tox: 3.5µM*; uPA surface inh: -7%; Giardia killer: -14; TGFb SMAD3 inh: 11%; ATXN2 expr inh: 0%; ATXN viability: inactive

How did O=[N+]([O-])c1ccc(-c2ccn[nH]2)o1 do in these assays?
HepG2 tox: -6%; uPA surface inh: 1%; Giardia killer: -85*; TGFb SMAD3 inh: -3%; ATXN2 expr inh: -17%; ATXN viability: inactive

How did O=C(CSc1nnc(Nc2ccccc2)s1)NC1CCCC1 do in these assays?
HepG2 tox: -26%; uPA surface inh: 4%; Giardia killer: -10; TGFb SMAD3 inh: inconclusive; ATXN2 expr inh: 10%; ATXN viability: inconclusive

How did Cc1cccc(Cn2c(SCc3ccc(C(=O)N4CCCCCC4)cc3)nc3ccncc32)c1 do in these assays?
HepG2 tox: -38%; Giardia killer: 10; TGFb SMAD3 inh: 13µM*

What do the screens show for `O=C(NNC(=S)Nc1cccc(C(F)(F)F)c1)c1ccccc1Cl`?
HepG2 tox: -84%; uPA surface inh: -5%; Giardia killer: 5; TGFb SMAD3 inh: 14µM*; ATXN2 expr inh: inconclusive; ATXN viability: inactive

What do the screens show for `COc1ccc(/C=N/Nc2cc(C)nc3ccc(OC)cc23)c(OC)c1`?
HepG2 tox: -107%; uPA surface inh: -12%; Giardia killer: -1; TGFb SMAD3 inh: 10µM*; ATXN2 expr inh: inconclusive

How did CCOc1ccc(Br)cc1S(=O)(=O)Nc1cccc(S(=O)(=O)N(C)c2ccccc2)c1 do in these assays?
HepG2 tox: -31%; uPA surface inh: 5%; Giardia killer: 21; TGFb SMAD3 inh: 11µM*; ATXN2 expr inh: -7%; ATXN viability: inactive

Results for Cc1cc(C)n2nc(N)c(N=Nc3ccccc3)c2n1 ?
HepG2 tox: -24%; uPA surface inh: 1%; Giardia killer: 6; TGFb SMAD3 inh: 3%; ATXN2 expr inh: 12%; ATXN viability: inactive

What do the screens show for `CCOC(=O)c1c(C)[nH]c(C(=O)OC(C(=O)N(C)C)c2ccccc2)c1C` (stereo not drawn)?
HepG2 tox: 2%; TGFb SMAD3 inh: 15%

Results for Cc1ccc2nc(NC(=O)CSCC(=O)OCC(=O)c3ccc(Br)cc3)sc2c1 ?
HepG2 tox: -19%; uPA surface inh: -5%; Giardia killer: 0; TGFb SMAD3 inh: -1%; ATXN2 expr inh: 5.6µM*; ATXN viability: inactive

How did CCOc1ccc(C(=O)NCCn2cc(SCC(=O)Nc3cc(C)on3)c3ccccc32)cc1 do in these assays?
HepG2 tox: -37%; uPA surface inh: 0%; Giardia killer: -6; TGFb SMAD3 inh: -2%; ATXN2 expr inh: 5%; ATXN viability: inactive

What do the screens show for `COc1ccc(N2CCN(C(c3ccc(C)cc3)c3nnnn3C(C)(C)C)CC2)cc1` (stereo not drawn)?
HepG2 tox: -30%; Giardia killer: -12; TGFb SMAD3 inh: -4%

How did Oc1c(N=NC(=S)Nc2ccccc2F)c2ccccc2n1Cc1ccccc1Cl do in these assays?
HepG2 tox: -19%; uPA surface inh: -29%; Giardia killer: 5; TGFb SMAD3 inh: -11%; ATXN2 expr inh: -30%; ATXN viability: inconclusive

Results for Cc1ccccc1OCC(O)Cn1c(=N)n(CCN2CCCCC2)c2ccccc21 (stereo not drawn) ?
HepG2 tox: 16µM*

What do the screens show for `O=C(COc1ccccc1[N+](=O)[O-])Nc1cccc(Cl)c1N1CCOCC1`?
HepG2 tox: 1%; uPA surface inh: 10µM*; Giardia killer: -16; TGFb SMAD3 inh: inconclusive; ATXN2 expr inh: -29%; ATXN viability: inactive

What do the screens show for `CCc1cc(C(=O)c2ccccc2)c(N)s1`?
HepG2 tox: -29%; uPA surface inh: 3%; Giardia killer: 17; TGFb SMAD3 inh: -17%; ATXN2 expr inh: -10%; ATXN viability: inconclusive

How did Cc1ccnc2c(N)cccc12 do in these assays?
HepG2 tox: -22%; TGFb SMAD3 inh: -8%

Results for CCc1ccc(N2CC(c3nc4ccccc4n3Cc3ccccc3C)CC2=O)cc1 (stereo not drawn) ?
HepG2 tox: -26%; TGFb SMAD3 inh: 10µM*; ATXN2 expr inh: inconclusive; ATXN viability: inconclusive

Results for O=C(CN1Cc2ccccc2OC(c2ccsc2)C1)NCc1ccc2c(c1)OCO2 (stereo not drawn) ?
ATXN viability: inactive

Results for CCCn1nc(C(=O)Nc2nc(-c3ccccn3)cs2)c2ccccc2c1=O ?
HepG2 tox: -48%; uPA surface inh: inconclusive; Giardia killer: -23; TGFb SMAD3 inh: inconclusive; ATXN2 expr inh: 22µM*; ATXN viability: inactive

Results for CCOC(=O)c1c(N)sc(C(=O)Nc2ccccc2F)c1C ?
HepG2 tox: -23%; uPA surface inh: inconclusive; Giardia killer: inconclusive; TGFb SMAD3 inh: 7%; ATXN viability: inconclusive

Bioassay records (PubChem BioAssay)
